From PubChem BioAssay (NCI)
Compounds without any hit were thinned out: in the full panel of roughly 83,000, 20% have a hit.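 Values shown are percent growth following 48 h exposure of cells in 96-well plates to a single concentration of compound; below 10 was considered active.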 Calls of active or inactive are those of the source.

System: HL-60(TB) leukemia
Assay: NCI-60 one-dose screen, 48 h (100 = growth as untreated, 0 = no growth, -100 = all killed)
Details: 10 µM unless noted

Row | Structure (SMILES) | growth
1 | COc1ccc(N)cc1C(=O)Nc1cccc(-c2cc(=O)c3c(OC)c(OC)c(OC)cc3o2)c1 | 58.1% (inactive)
2 | NS(=O)(=O)c1cccc(Nc2nc(SCC(=O)c3ccc(Cl)cc3)nc3ccccc23)c1 | 90.9% (inactive)
3 | Cn1c(SCC(=O)c2cccs2)nc2ccccc2c1=O | 91.8% (inactive)
4 | C#CCN(C)CCCOc1ccc(NCc2ccc(/C=C/C(=O)NO)cc2)cc1Cl | 6.07% (active)
5 | Nc1ncc(-c2ccc(NS(=O)(=O)c3ccc(Cl)c(Cl)c3)cc2)[nH]1 | 47.7% (inactive)
6 | Cc1cc(-c2ccc(Cl)cc2)n(Cc2nnc(SCC(=O)Nc3ccc(S(N)(=O)=O)cc3)n2-c2ccc([N+](=O)[O-])cc2)n1 | 76.8% (inactive)
7 | COc1ccc(C2CC(c3cccc(Nc4nc(Cl)nc5cc(OC)c(OC)cc45)c3)=Nc3c(N)nc(N)nc3N2)cc1 (stereo unspecified) | 47.4% (inactive)
8 | CC1=C(C)C(=O)C(Nc2ccccc2)=C(Cl)C1=O | 45.6% (inactive)
9 | O=C1/C(=C/c2cc(F)cc(F)c2)Cc2cc3c(cc21)OCO3 | 3.69% (active)
10 | C(=N\Nc1nc(N/N=C/c2ccc3c(c2)OCO3)nc(N2CCCCC2)n1)/c1ccc2c(c1)OCO2 | 60.4% (inactive)
11 | CC(O)C(NC(=O)C1CCCN1C(=O)CNC(=O)C1CC(=O)NCC(=O)NC(Cc2c[nH]c3ccccc23)C(=O)NC(Cc2ccc(O)cc2)C(=O)NCC(=O)NC(CO)C(=O)NC(CCC(N)=O)C(=O)NC(Cc2c[nH]c3ccccc23)C(=O)N1)C(=O)NCC(=O)NC(CCC(N)=O)C(=O)NC(CCCNC(=N)N)C(=O)NC(CC(=O)O)C(=O)O (stereo unspecified) | 99.7% (inactive)
